Data as given in the supplement of paper PMC10849652.
About 8,800 targets were measured; listed, in parts, are those with a hit and a random draw of the rest. About 0.5% of all pairs of compound and target were hits. A number with no mark means an inactive call.

What was measured:
Experiment in all cases: log2 fold change, soluble protein after heating vs DMSO (PISA); higher = thermal stabilisation; K562 lysate, 10 uM; active = over 0.2 and 3.5 SD of the protein, either way, in both replicates (recomputed)
vemurafenib = compound: CCCS(=O)(=O)Nc1ccc(F)c(C(=O)c2c[nH]c3ncc(-c4ccc(Cl)cc4)cc23)c1F [vemurafenib]
Method in brief: (§1)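 Log-two fold change in thermal stability relative to solvent controls is reported from duplicates. For each sample, crude K562 extract from dounce-homogenised pellets in PBS pH 7.4 with 1 mM MgCl2, at 1 mg/mL protein, was treated with 10 μM compound for 30 min. Aliquots heated for 3 min across 48°C-58°C were pooled, brought to 0.5% NP-40 at 4°C and cleared at 21,000xg for 90 min. The supernatant was quantified by TMTpro 16plex LC-MS/MS with channel sums equalised.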

[1] = compound: CCCS(=O)(=O)Nc1ccc(F)c(C(=O)c2c[nH]c3ncc(Cl)cc23)c1F
Method in brief: as §1

barasertib = compound: CCN(CCCOc1ccc2c(Nc3cc(CC(=O)Nc4cccc(F)c4)[nH]n3)ncnc2c1)CCOP(=O)(O)O [barasertib]
Method in brief: as §1

volasertib = compound: CC[C@@H]1C(=O)N(C)c2cnc(Nc3ccc(C(=O)N[C@H]4CC[C@H](N5CCN(CC6CC6)CC5)CC4)cc3OC)nc2N1C(C)C [volasertib]
Method in brief: as §1

[2] = compound: CCn1c(C(=O)N(C2CC2)C2CC2)cc2c3c(ncn3C)c(Nc3cc(C)n(C)n3)nc21
Method in brief: as §1

[3] = compound: CCn1cc(-c2ccnc3[nH]c(-c4cccc(CN(C)C)c4)cc23)c(-c2ccc(NC(=O)N(C)C)cc2)n1
Method in brief: as §1

[4] = compound: CN1CCC(CNc2ccc3ncc(-c4cccc(OC(F)(F)F)c4)n3n2)CC1
Method in brief: as §1

saracatinib = compound: CN1CCN(CCOc2cc(OC3CCOCC3)c3c(Nc4c(Cl)ccc5c4OCO5)ncnc3c2)CC1 [saracatinib]
Method in brief: as §1

sotrastaurin = compound: CN1CCN(c2nc(C3=C(c4c[nH]c5ccccc45)C(=O)NC3=O)c3ccccc3n2)CC1 [sotrastaurin]
Method in brief: as §1

[5] = compound: CC[C@@H]1C(=O)N(C)c2cnc(Nc3ccc(C(=O)NC4CCN(C)CC4)cc3OC)nc2N1C1CCCC1
Method in brief: as §1

Chain of UniProt Q9BQI0 (Q9BQI0 whole entry, looked up): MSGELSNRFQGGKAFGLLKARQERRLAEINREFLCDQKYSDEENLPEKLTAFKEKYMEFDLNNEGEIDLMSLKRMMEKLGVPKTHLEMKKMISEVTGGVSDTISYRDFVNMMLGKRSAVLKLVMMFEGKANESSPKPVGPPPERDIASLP
Chain of UniProt Q2VPB7 (Q2VPB7 whole entry, looked up): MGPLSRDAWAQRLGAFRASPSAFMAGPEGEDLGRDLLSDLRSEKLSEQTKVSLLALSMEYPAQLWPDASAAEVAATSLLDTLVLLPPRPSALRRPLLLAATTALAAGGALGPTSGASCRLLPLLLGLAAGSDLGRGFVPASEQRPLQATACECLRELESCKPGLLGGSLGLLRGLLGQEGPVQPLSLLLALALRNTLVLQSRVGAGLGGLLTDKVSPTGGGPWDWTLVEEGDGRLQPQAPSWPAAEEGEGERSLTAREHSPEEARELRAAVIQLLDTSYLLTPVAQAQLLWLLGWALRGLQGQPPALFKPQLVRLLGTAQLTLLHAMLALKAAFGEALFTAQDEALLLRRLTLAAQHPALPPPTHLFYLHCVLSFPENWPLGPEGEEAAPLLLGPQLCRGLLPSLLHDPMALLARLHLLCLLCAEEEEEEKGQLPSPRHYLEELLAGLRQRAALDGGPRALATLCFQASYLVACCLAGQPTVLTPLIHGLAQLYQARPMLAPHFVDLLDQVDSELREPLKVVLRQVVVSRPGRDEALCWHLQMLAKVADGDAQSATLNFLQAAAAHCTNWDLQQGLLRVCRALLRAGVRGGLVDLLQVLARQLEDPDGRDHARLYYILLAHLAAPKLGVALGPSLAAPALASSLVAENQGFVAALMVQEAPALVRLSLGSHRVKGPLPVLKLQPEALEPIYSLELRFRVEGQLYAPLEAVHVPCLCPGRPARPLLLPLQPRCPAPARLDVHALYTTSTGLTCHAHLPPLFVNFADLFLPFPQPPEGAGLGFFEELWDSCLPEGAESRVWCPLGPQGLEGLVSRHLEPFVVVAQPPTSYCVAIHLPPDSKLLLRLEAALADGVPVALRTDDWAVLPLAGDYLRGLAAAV
Chain of UniProt P78536 (P78536 whole entry, looked up): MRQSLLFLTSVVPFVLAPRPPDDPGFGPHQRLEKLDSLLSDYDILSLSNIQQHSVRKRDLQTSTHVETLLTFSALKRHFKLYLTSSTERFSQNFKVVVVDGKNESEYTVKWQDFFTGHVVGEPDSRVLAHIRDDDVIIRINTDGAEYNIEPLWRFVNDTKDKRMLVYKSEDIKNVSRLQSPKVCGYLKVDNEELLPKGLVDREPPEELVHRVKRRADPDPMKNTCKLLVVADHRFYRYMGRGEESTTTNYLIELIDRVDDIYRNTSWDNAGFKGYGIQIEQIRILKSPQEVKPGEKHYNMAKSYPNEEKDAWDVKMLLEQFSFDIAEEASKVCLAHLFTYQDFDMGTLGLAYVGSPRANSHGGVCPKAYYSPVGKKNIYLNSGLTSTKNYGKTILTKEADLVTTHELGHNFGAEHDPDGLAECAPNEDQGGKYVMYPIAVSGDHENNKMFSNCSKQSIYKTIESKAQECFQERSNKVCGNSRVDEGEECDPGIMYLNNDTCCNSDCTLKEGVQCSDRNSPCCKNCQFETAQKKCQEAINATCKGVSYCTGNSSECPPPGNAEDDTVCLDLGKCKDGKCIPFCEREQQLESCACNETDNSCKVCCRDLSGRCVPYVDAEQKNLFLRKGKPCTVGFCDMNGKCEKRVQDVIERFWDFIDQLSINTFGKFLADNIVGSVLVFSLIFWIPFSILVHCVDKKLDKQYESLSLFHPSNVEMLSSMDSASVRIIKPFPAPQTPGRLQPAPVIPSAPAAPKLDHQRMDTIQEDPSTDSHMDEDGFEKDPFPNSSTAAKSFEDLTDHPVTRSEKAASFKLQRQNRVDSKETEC
Chain of UniProt Q8N8A2 (Q8N8A2 whole entry, looked up): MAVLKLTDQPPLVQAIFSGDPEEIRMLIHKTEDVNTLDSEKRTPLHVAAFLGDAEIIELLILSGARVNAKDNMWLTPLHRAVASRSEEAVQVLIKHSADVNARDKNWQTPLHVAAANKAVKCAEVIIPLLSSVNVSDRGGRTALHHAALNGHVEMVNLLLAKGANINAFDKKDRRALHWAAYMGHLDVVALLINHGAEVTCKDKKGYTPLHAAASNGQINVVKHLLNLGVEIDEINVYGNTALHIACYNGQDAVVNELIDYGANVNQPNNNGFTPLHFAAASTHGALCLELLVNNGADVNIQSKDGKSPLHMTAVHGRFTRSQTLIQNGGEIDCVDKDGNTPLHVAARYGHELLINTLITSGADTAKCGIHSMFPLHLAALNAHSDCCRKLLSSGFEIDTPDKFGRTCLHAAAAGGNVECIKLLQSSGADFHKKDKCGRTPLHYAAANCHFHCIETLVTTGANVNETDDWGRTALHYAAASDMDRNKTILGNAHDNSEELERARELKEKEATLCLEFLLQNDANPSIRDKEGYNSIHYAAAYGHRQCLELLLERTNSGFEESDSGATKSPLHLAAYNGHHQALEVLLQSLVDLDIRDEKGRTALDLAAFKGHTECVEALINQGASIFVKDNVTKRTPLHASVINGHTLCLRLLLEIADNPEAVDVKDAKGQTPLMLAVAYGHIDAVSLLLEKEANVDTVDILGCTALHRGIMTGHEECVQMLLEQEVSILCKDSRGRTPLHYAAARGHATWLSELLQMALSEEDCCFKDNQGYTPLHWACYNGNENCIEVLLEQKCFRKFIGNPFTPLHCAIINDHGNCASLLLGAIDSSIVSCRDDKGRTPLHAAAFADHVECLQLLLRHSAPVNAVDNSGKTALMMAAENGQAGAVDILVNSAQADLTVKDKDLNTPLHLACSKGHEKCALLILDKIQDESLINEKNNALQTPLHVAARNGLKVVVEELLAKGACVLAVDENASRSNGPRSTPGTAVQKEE
Chain of UniProt P30838 (P30838 whole entry, looked up): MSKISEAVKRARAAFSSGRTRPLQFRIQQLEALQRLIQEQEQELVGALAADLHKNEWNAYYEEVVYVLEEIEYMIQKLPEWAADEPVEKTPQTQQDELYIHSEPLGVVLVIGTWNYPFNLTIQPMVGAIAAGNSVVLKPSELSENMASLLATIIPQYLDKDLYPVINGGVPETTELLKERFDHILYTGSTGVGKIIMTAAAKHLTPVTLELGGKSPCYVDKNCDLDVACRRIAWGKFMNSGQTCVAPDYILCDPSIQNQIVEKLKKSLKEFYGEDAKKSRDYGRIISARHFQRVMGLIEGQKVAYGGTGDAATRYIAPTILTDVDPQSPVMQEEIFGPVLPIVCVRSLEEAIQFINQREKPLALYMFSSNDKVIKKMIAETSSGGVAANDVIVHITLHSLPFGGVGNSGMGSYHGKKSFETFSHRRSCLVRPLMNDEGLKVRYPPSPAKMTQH
Chain of UniProt P27216 (P27216 whole entry, looked up): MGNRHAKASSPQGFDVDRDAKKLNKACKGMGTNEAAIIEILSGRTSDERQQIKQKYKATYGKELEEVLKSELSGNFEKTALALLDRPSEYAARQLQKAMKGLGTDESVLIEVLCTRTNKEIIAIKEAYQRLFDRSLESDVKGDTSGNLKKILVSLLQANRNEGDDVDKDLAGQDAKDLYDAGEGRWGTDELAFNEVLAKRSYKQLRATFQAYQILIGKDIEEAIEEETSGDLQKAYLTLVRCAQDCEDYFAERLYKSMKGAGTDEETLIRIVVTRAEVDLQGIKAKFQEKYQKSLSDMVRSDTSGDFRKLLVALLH
Chain of UniProt P54886 (P54886 whole entry, looked up): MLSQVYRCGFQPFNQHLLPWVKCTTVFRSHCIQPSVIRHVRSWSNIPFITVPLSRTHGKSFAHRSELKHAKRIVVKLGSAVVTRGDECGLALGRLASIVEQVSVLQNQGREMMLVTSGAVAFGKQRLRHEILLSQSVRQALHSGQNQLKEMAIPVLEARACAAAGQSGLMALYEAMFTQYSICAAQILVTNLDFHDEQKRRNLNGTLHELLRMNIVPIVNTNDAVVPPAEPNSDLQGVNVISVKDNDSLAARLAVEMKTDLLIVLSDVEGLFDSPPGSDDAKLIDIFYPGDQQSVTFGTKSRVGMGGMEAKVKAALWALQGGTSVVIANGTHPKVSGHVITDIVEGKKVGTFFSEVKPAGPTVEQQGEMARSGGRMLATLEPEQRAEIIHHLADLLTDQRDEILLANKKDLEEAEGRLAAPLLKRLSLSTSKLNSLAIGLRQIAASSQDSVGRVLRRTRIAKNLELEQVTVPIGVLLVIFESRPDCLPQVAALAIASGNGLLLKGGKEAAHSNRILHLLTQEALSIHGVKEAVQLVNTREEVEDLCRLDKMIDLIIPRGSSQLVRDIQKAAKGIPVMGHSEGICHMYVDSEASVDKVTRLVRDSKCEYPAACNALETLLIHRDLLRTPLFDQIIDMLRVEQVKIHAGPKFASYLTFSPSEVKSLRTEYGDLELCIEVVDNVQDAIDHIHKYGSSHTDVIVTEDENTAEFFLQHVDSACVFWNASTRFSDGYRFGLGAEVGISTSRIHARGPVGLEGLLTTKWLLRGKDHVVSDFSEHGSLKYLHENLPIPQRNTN
Chain of UniProt Q3SXY8 (Q3SXY8 whole entry, looked up): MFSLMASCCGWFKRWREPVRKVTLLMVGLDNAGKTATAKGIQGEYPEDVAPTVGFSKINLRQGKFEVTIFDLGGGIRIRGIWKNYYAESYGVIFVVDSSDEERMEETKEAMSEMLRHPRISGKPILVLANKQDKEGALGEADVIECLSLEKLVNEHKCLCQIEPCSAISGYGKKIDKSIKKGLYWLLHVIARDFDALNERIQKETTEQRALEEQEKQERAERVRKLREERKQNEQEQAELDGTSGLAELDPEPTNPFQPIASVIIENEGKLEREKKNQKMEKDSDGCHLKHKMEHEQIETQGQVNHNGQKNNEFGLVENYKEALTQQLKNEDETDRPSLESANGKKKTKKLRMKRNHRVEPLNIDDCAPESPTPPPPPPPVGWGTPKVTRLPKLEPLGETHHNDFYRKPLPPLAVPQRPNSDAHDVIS
Chain of UniProt Q9P1F3 (Q9P1F3 whole entry, looked up): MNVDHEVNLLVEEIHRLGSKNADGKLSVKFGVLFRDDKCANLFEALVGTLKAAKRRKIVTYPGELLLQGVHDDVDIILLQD

Target	log2 fold change (vemurafenib)	log2 fold change [1]	log2 fold change (barasertib)	log2 fold change (volasertib)	log2 fold change [2]	log2 fold change [3]	log2 fold change [4]	log2 fold change (saracatinib)	log2 fold change (sotrastaurin)	log2 fold change [5]
ANXA13 isoform 2 (UniProt P27216)	-0.129	-0.071	0.091	-0.035	0.131	-0.179	0.106	0.004	-0.001	
AGPAT2 (UniProt O15120)	0.33 (active)				0.002	-0.034	0.023		0	0.108
ARHGEF2 (UniProt V9GYF0)	-0.013	0.05		-0.022	0.11			-0.114		0.022
AP5B1 (UniProt Q2VPB7)		0.062	0.035	0.011	0.001	0.002	0.045	-0.014	-0.062	0.066
ALDH18A1 isoform 2 (UniProt P54886)	0.308				0.043			0.13	0.121	
AKT2 (UniProt P31751)	0.008	0	-0.026	-0.031	0.025	0.007	0.004	-0.011	0.017	-0.024
ACYP2 (UniProt P14621)	-0.245	-0.023	0.04	0.011	-0.007	0.189	-0.036		-0.019	
ALDH3A1 (UniProt P30838)		0.014		0.035	-0.399	-0.618	0.216	1.2 (active)	-0.007	
ARHGAP6 (UniProt O43182)	0.074	0.038	0.116	-0.107	-0.014	0.072	-0.139	0.031	-0.049	-0.038
ANKRD44 isoform 2 (UniProt Q8N8A2)	0.056	0.019	0.058	0.054		-1.9 (active)	0.616			-0.308
ALKBH7 (UniProt Q9BT30)					0.072	0.233	-0.2	-0.012	-0.016	-0.031
ALG13 isoform 2 (UniProt Q9NP73)						0.016	-0.098			
AIMP2 isoform 2 (UniProt Q13155)		-0.134	0.038	0.047	-0.027				0.014	
ABHD13 (UniProt Q7L211)	0.069	-0.016	0.102	0.06		-0.543 (active)	0.077	0.179	-0.031	-0.107
ACVR1 (UniProt Q04771)			-0.115			-0.244	0.815 (active)			
ACAT1, A0A5F9ZHJ0					-0.131	-0.006	0.081			
ARL13B (UniProt Q3SXY8)	-0.075	-0.039	-0.041	0.065	-0.043	0.325	-0.246	0.007	0.117	
ABRACL (UniProt Q9P1F3)		-0.074	0.06	-0.001		0.156	0.053	0.134	0	
APOBEC3C (UniProt Q9NRW3)	-0.027	0.021	-0.006	-0.014	-0.081	-0.038	0.034	0.018	0.114	0.075
AGGF1 (UniProt Q8N302)	0.112	-0.043	0.115	-0.06	0.001	-0.43 (active)	0.175		0.025	0.084
ANKRD10 (UniProt Q9NXR5)	0.056	-0.035	0.137	0.1	0.115	-0.19	-0.022	0.017	0.01	
ADAM17 (UniProt P78536)	0.071		-0.184		-0.027	0.065	0.001	-0.011	0.002	-0.151
AIF1L (UniProt Q9BQI0)		0.049	0.009	-0.086	0.091	0.153	-0.117	0.13	0.115	-0.101
